The list is not random: actives were taken first. Their share in the collection is about 3.1%.
BoNT-F LC inh = BoNT/F light chain protease inhibitors, primary screen, biochemical, flow cytometry, MLPCN library | Botulinum neurotoxin type F light chain protease (Clostridium botulinum) | Multiplex microsphere protease cleavage assay | inhibition, % at 10 µM | 0.22% of 360,000 active | AID 588497, 2011; in the data active = inhibition above about 35%, passing the limit was not always enough; inconclusive = no clear call, values can overlap the other calls; also: plate controls were buffer without enzyme for full effect and enzyme alone for no effect
BoNT-A LC inh2 = BoNT/A light chain protease inhibitors, primary screen, biochemical, flow cytometry, MLPCN library | Botulinum neurotoxin type A light chain protease (Clostridium botulinum A str. ATCC 3502) | multiplex microsphere protease substrate cleavage | inhibition, % at 10 µM | 0.17% of 360,000 active; also: plate controls were buffer without enzyme for full effect and enzyme alone for no effect
Bead autofluor = flagged as autofluorescent in microsphere protease counterscreen; compound autofluorescence counterscreen, microsphere flow cytometry; stronger effect = higher value; fluorescence intensity (no concentration beside the values); 3.1% of 360,000 active; AID 624483; in the data active = fluorescence intensity above about 16000; inconclusive = no clear call, values can overlap the other calls
Anthrax LF inh2 = Bacillus anthracis LF protease inhibitors, primary screen, biochemical, multiplex microsphere, MLPCN library; AID 588501, 2011; inhibition, % at 10 µM; 0.12% of 360,000 active; multiplex microsphere protease cleavage assay; Lethal factor (Bacillus anthracis), P15917; also: plate controls were buffer without enzyme for full effect and enzyme alone for no effect
PriA SSB inh = inhibitors of Klebsiella pneumoniae PriA binding to SSB C-terminal tail, primary screen, biochemical, AlphaScreen. PriA–SSB C-terminal tail interaction (Klebsiella pneumoniae). AlphaScreen SSBct-PriA binding, biotinylated peptide. inhibition, % at 33 µM. 0.6% of 430,000 active; in the data active = inhibition mostly above about 37%, no sharp cut-off; inactive = mostly below about 20%;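 also: plate controls were negative control peptide for no effect and reference peptide for full effect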
Numbers without * were called inactive; i = inactive; ? = inconclusive; . = not tested or not shown; + = active, no number; ! = not active in a repeat. Rule as the data show it, unless noted: active = inhibition above about 30%; inconclusive = no clear call, values can overlap the other calls; inactive = below that.

SMILES | BoNT-F LC inh | BoNT-A LC inh2 | Bead autofluor | Anthrax LF inh2 | PriA SSB inh
COc1cc(C(=O)NN)cc(OC)c1OC | . | . | . | . | -5
Cc1nnc(SCC(=O)Nc2cccc(Br)c2)s1 | -5 | -1 | 9036 | -3 | -1
COc1ccc(-c2nn3c(-c4cccc(C)c4)nnc3s2)cc1OC | -5 | -3 | 16794* | -5 | -23
Cc1cc(C(=O)NCCC2=CCCCC2)c(C)o1 | 0 | 0 | 16581* | 0 | -19
CCCN1CCCc2cc(CCNC(=O)c3cccc(Cl)c3)ccc21 | . | . | . | . | 48
C=CCn1c(Cc2c[nH]c3ccccc23)nnc1SCC(=O)NCc1ccccc1 | -3 | -2 | 23009* | -3 | -1
CCCN1CCCc2cc(CCNS(=O)(=O)c3ccc(Cl)s3)ccc21 | . | . | . | . | +!
O=C(Nc1nc(-c2ccccn2)cs1)c1ccc([N+](=O)[O-])s1 | . | . | . | . | 46
Cc1ccnc(SCC(=O)Nc2sc3c(c2C#N)CCC(C(C)(C)C)C3)n1 (stereo not given) | -1 | ? | 19751* | -1 | -2
Cc1cc(NC(=O)c2cc3ccccc3o2)n(-c2nc(-c3cccs3)cs2)n1 | . | . | . | . | -1
Cc1cccc(NC(=O)NCCc2ccc3c(c2)CCCN3C)c1 | . | . | . | . | 56*
COc1ccc(C2=NOC(C(=O)NCCCN3CCOCC3)C2)cc1 (stereo not given) | -10 | -1 | 11591 | -6 | -15
Cc1cc(C(=O)Nc2ccccc2C(F)(F)F)no1 | 0 | ? | 24116* | -1 | -5
CCCOC(=O)CCN1C(=O)/C(=C/c2ccccc2F)SC1=S | . | . | . | . | 14
COc1cccc(C(=O)NCC2CCN(c3ccc(S(=O)(=O)N4CCOCC4)cc3)CC2)c1 | 25 | -13 | 10368 | -2 | -4
O=C(CSc1ncn[nH]1)NN=Cc1ccc(C(F)(F)F)cc1 | . | . | . | . | -4
COc1ccc(-n2nnnc2S(=O)(=O)CC(=O)N2CCCCC2)cc1 | -3 | 0 | 5100 | -7 | -9
CC(=O)Nc1nc(C)c(Oc2ccccc2)c(=O)[nH]1 | 3 | 2 | 20911* | -12 | -6
N#Cc1nc(COc2ccc(F)cc2)oc1NCCCn1ccnc1 | -5 | 0 | 2926 | -3 | 10
Cc1cc(C)cc(N(C(=O)Cc2cccs2)C(C(=O)NC2CCCCC2)c2ccccn2)c1 (stereo not given) | -2 | ? | 23274* | -1 | 10
COc1ccc(N2CCN(C(c3cccs3)C(C)NS(=O)(=O)c3ccccc3)CC2)cc1 (stereo not given) | -7 | -2 | 16688* | -11 | -13
CC(Nc1ccc(Cl)cc1)=C1CCOC1=O | . | . | . | . | 5
Cc1ccccc1C(=O)NCC[C@@H](CCO)c1ccccc1 | . | . | . | . | -8
CCCOc1ccc(CSc2nnc(CCC)n2N)cc1 | 12 | 0 | 3575 | -4 | -7
COc1ccc(-c2noc(CCC(=O)NCc3cccnc3)n2)cc1OC | -15 | 1 | 9256 | -3 | -21
SMILES | BoNT-F LC inh | BoNT-A LC inh2 | Bead autofluor | Anthrax LF inh2 | PriA SSB inh
O=C(c1ccccc1Cl)N1CCN(c2ccc(-c3ccccn3)nn2)CC1 | . | . | . | . | 147*
CC(C)n1c(=O)c2ccc(C(=O)NC3CCCC3)cc2n2c(=O)n(C)nc12 | . | . | . | . | -12
Cc1ccc(-c2nnc(CSc3nnc(C)s3)o2)cc1 | 2 | 1 | 22331* | -2 | 1
COc1ccc(NC(=O)CSc2n[nH]c(N)n2)c([N+](=O)[O-])c1 | 1 | 0 | 23423* | -1 | -5
Cc1ccc2c(c1)N(CC(=O)Nc1nccs1)C(=O)CO2 | 5 | 2 | 5851 | -5 | 0
CC(Oc1ccc(Cl)cc1Cl)C(=O)NCCCn1ncccc1=O (stereo not given) | . | . | . | . | -19
O=C(NCCC1=CCCCC1)C(=O)NCC1COC2(CCCCC2)O1 (stereo not given) | . | . | . | . | 2
COc1ccccc1NC(=O)NC(N)=O | -3 | 0 | 21653* | 0 | -9
COc1ccccc1C(=O)N1CCC[C@H](c2nnc(-c3ccc4c(c3)OCO4)o2)C1 | . | . | . | . | -7
COc1ccc(C2=NOC(C(=O)NCCN3CCOCC3)C2)cc1 (stereo not given) | 0 | -2 | 21268* | 0 | -12
COc1cc(CN2CCCC(C)C2)cc([N+](=O)[O-])c1O (stereo not given) | -2 | 0 | 23731* | 0 | -6
CCN(CC)C(=O)c1ccc2nc(-c3ccccc3)c(-c3ccccc3)nc2c1 | 1 | 0 | 2554 | 2 | 2
CSc1cccc2sc(NC(=O)CCOc3ccccc3)nc12 | . | . | . | . | 1
Cc1cc(C)c2nc(N(CCn3cccn3)C(=O)c3cc(C)on3)sc2c1 | . | . | . | . | 5
CN(C)C(CNc1ccc(C(F)(F)F)cc1[N+](=O)[O-])c1ccccc1 (stereo not given) | 17 | 0 | 5498 | -5 | 49*
CCCNC(=O)C(=O)NCC1CCN(Cc2ccco2)CC1 | . | . | . | . | 0
Cc1nn(C2CCS(=O)(=O)C2)c(C)c1S(=O)(=O)NCc1ccc2c(c1)OCO2 (stereo not given) | . | . | . | . | 13
Cn1nccc1C(=O)Nc1nc(-c2ccccn2)cs1 | . | . | . | . | 97*
N#CC1=C(Nc2ccc(Br)cc2)CCC1 | -10 | -2 | 16939* | -5 | -5
O=C(Nc1nc(-c2ccc(Cl)cc2Cl)cs1)c1ccccc1 | . | . | . | . | -4
COc1ccc(C(CNC(=O)c2ccccc2Br)N2CCOCC2)cc1 (stereo not given) | . | . | . | . | -7
O=C(NCCC1=CCCCC1)C(=O)NCc1ccccc1Cl | -5 | ? | 16906* | 1 | -4
Cc1oc(-c2cccc(Cl)c2)nc1CN1CCC(C(=O)NCC2CCCO2)CC1 (stereo not given) | 0 | 1 | 8657 | -1 | -18
O=C(COc1ccc(S(=O)(=O)NCc2ccccc2)cc1Cl)NCc1ccncc1 | -2 | 0 | 6416 | -1 | -13
Cc1cc2cc(CNC(=O)NC3CCCCC3)ccc2n1C | -132 | 23 | 2076 | -107 | 45*!
Cc1ccc(Nc2nc(N)nc(-c3oc4ccccc4c3C)n2)cc1 | -2 | 0 | 4600 | 0 | 0
Cc1nnsc1C(=O)N1CCN(c2nc3c(C)cccc3s2)CC1 | . | . | . | . | -10
COc1ccc(C2=NN(C(=O)CN3CCCCC3)C(c3ccc(OC)cc3)C2)cc1 (stereo not given) | ? | ? | 4424 | -2 | 5

Screens: PubChem BioAssay, several laboratories
